From PubChem BioAssay
A selection: hits, their analogues and other compounds. The true share with any hit is near 3.9%.
Mtb FBA inh: inhibitors of M. tuberculosis fructose-bisphosphate aldolase; purified M. tuberculosis FBA, fluorescence read-out; P9WQA3; inhibition, % at 1 µM; actives 2.3% (n = 360,000); AID 588726;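 further: 0% = vehicle and 100% = reference inhibitor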
Target sequence (P9WQA3 whole entry, looked up): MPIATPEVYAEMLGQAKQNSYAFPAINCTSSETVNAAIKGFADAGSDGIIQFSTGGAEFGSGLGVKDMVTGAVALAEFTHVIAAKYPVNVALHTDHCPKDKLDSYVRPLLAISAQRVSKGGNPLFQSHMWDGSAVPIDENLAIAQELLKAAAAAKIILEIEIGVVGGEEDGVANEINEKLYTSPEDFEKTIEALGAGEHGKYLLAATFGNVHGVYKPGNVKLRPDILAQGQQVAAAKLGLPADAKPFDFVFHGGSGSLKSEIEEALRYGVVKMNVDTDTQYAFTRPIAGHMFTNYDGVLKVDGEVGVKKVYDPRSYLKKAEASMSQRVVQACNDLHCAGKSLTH
GDH-TPI counter-1: counter-screen for M. tuberculosis FBA inhibitors: GDH-TPI coupled enzymes; GDH-TPI coupled enzyme counterscreen, NADH absorbance; inhibition, % at 4.8 µM; actives 1.2% (n = 360,000); in the data active means inhibition above about 30%;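 further: 0% = DMSO wells and 100% = wells lacking the enzyme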
BH1578 lux ind: inducers of Vibrio cholerae quorum light production without autoinducers | V. cholerae BH1578 lux reporter, luminescence, 6 h | activation, % at 18.7 µM | actives 0.16% (n = 350,000) | AID 588436; in the data active means activation mostly above about 9.7%, no sharp cut-off
PrPC TRFRET: inhibitors of human cell surface prion protein PrPC | P04156 | actives 0.43% (n = 370,000) | inhibition, % at 13.8 µM | AID 720596 | TR-FRET read-out; in the data active means inhibition above about 24%; further: 0% = median of the test wells and 100% = reference compound wells
3CLpro inhibitor: SARS-CoV 3CLpro protease inhibition; P0C6X7; recombinant SARS-CoV 3CLpro, quenched FRET peptide cleavage; inhibition, % at 6 µM; actives 0.14% (n = 290,000); AID 1706; in the data active means inhibition above about 12%
Mtb FBA inh conf: Mtb FBA inhibition, confirmed. inhibition, % at 1 µM. actives 78% (n = 5,600). purified M. tuberculosis FBA, fluorescence read-out. AID 651616. shares compounds with Mtb FBA inh;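 further: 0% = vehicle wells and 100% = reference inhibitor wells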
GDH-TPI counter-2: GDH-TPI inhibition counter-screen for FBA inhibitors | GDH-TPI coupled enzyme counterscreen, fluorescence | actives 81% (n = 5,600) | shares compounds with Mtb FBA inh | inhibition, % at 1 µM; in the data active means inhibition above about 10%
GDH-TPI dose: GDH-TPI dose response counter-screen for Mtb FBA. shares compounds with Mtb FBA inh. GDH-TPI coupled enzyme assay, fluorescence, artifact counterscreen. IC50, µM. actives 79% (n = 170); call rule not given here
Starred values were filed as active, the others as inactive. Unless noted, no stated cut-off is given here; in the data, active means inhibition above about 27%; inactive means the rest.

For O=c1oc2ccc3ccccc3c2cc1-c1nnc(-c2cccs2)o1 the results were Mtb FBA inh 30.3*, GDH-TPI counter-1 5.4, BH1578 lux ind inactive, PrPC TRFRET 0.8, 3CLpro inhibitor 0.1, Mtb FBA inh conf 114.5* and GDH-TPI counter-2 84.3*.
Screening N=c1c(S(=O)(=O)c2ccc(Cl)cc2)cc2c(=O)n3ccccc3nc2n1Cc1ccco1 returned Mtb FBA inh 56.2*, GDH-TPI counter-1 14.6, BH1578 lux ind -0.2, PrPC TRFRET -20.5, 3CLpro inhibitor 0.3, Mtb FBA inh conf 141.8* and GDH-TPI counter-2 106.9*.
`Cc1cccc2c(N)c3c(nc12)CCCC3` (tested in a mixture with another compound) gave Mtb FBA inh 6.0, GDH-TPI counter-1 2.5, BH1578 lux ind inactive, PrPC TRFRET -10.2 and 3CLpro inhibitor 2.4.
`Cc1ccn2cc(-c3cnoc3C)nc2c1` gave Mtb FBA inh 31.4*, GDH-TPI counter-1 -8.1, BH1578 lux ind inactive, PrPC TRFRET -2.3, 3CLpro inhibitor 2.0, Mtb FBA inh conf 15.2 and GDH-TPI counter-2 0.3.
For CCCCC1(C)NC(=O)c2c(C)sc(C(=O)OCC)c2N1 (centres undefined) the results were Mtb FBA inh 24.6, GDH-TPI counter-1 3.4, BH1578 lux ind -0.4, PrPC TRFRET 10.5 and 3CLpro inhibitor -3.4.
`CCC1OC2(C)OC(=N)C1(C#N)C(C#N)(C#N)C2c1ccccc1` (centres undefined) gave Mtb FBA inh 56.5*, GDH-TPI counter-1 0.7, BH1578 lux ind -0.3, PrPC TRFRET -10.2, 3CLpro inhibitor 0.7, Mtb FBA inh conf 18.2, GDH-TPI counter-2 -1.7 and GDH-TPI dose 3.33*.
For Cc1ccccc1-c1cc2nc(OCC3CCCO3)n(C)c(=O)c2s1 (centres undefined) the results were Mtb FBA inh -2.2, GDH-TPI counter-1 3.5, BH1578 lux ind -0.1 and PrPC TRFRET -4.8.
For O=C(OCC(=O)N1CCN(S(=O)(=O)c2ccc(Cl)cc2)CC1)c1cc(Br)ccc1O the results were Mtb FBA inh -3.2, GDH-TPI counter-1 5.3, BH1578 lux ind inactive and PrPC TRFRET -2.9.
`Nc1cc(Cl)ccc1C(=O)OCC(=O)N1CCOCC1` gave Mtb FBA inh 44.0*, GDH-TPI counter-1 9.1, BH1578 lux ind 0.6, PrPC TRFRET 6.1, 3CLpro inhibitor 1.0, Mtb FBA inh conf 63.5* and GDH-TPI counter-2 53.2*.
Screening Cc1cc(C)n2nc(NCc3ccccc3)nc2n1 returned Mtb FBA inh 54.7*, GDH-TPI counter-1 6.5, BH1578 lux ind -1.7, PrPC TRFRET -0.6, 3CLpro inhibitor 0.5, Mtb FBA inh conf 3.8 and GDH-TPI counter-2 -5.2.
For O=c1oc2cc(OCCO)ccc2c2c1CCCC2 the results were Mtb FBA inh 59.5*, GDH-TPI counter-1 4.6, BH1578 lux ind -0.7, PrPC TRFRET 16.6, 3CLpro inhibitor 3.0, Mtb FBA inh conf 73.7* and GDH-TPI counter-2 56.6*.
Screening COc1cc(NC(=O)CCC(=O)N2CCN(S(=O)(=O)c3ccc(C)cc3)CC2)cc(OC)c1 returned Mtb FBA inh 5.4, GDH-TPI counter-1 9.7, BH1578 lux ind -2.8 and PrPC TRFRET -3.4.
Screening CCOC(=O)NN1C(=O)c2ccccc2NC1c1ccccc1F (centres undefined) returned Mtb FBA inh 37.2*, GDH-TPI counter-1 2.2, BH1578 lux ind -0.6, PrPC TRFRET -0.9, 3CLpro inhibitor -3.0, Mtb FBA inh conf 51.0* and GDH-TPI counter-2 32.3*.
For Cc1ccc(S(=O)(=O)N2CN(CC3CCCO3)c3nc4ccccc4nc32)c(C)c1 (centres undefined) the results were Mtb FBA inh 8.4, GDH-TPI counter-1 6.3, BH1578 lux ind -0.5, PrPC TRFRET 10.6 and 3CLpro inhibitor 1.5.
Screening CC1(C)Cc2ccccc2C(/C(=N\Nc2cccc(Cl)c2)C(N)=O)=N1 returned Mtb FBA inh -5.6, GDH-TPI counter-1 9.2, BH1578 lux ind -4.2, PrPC TRFRET -1.9 and 3CLpro inhibitor 0.2.
For CNC(=S)N/N=C/c1ccc(OCC(=O)Nc2c(C)cc(C)cc2C)c(OC)c1 the results were Mtb FBA inh 4.6, GDH-TPI counter-1 24.6, BH1578 lux ind -0.3, PrPC TRFRET -5.1 and 3CLpro inhibitor -3.3.
`CCOC(=O)Cc1csc(NC(=O)/C=C/c2ccc(Cl)cc2)n1` gave Mtb FBA inh -5.1, GDH-TPI counter-1 22.2, BH1578 lux ind -0.4, PrPC TRFRET 20.3 and 3CLpro inhibitor 1.9.
Screening CN(C)c1nc(N(C)C)n(Cc2c(Cl)cccc2Cl)n1 returned Mtb FBA inh 0.3, GDH-TPI counter-1 -2.2, BH1578 lux ind -0.4, PrPC TRFRET 4.7 and 3CLpro inhibitor -2.0.
Screening O=S(=O)(c1cccs1)N1CN(Cc2ccc(F)cc2)c2nc3ccccc3nc21 returned Mtb FBA inh 6.1, GDH-TPI counter-1 6.8, BH1578 lux ind inactive, PrPC TRFRET 4.7 and 3CLpro inhibitor 3.0.
`O=C(O)C1CCCCC1C(=O)NCc1ccc2c(c1)OCO2` (centres undefined) gave Mtb FBA inh 89.8*, GDH-TPI counter-1 -3.1, BH1578 lux ind inactive, PrPC TRFRET 7.7, 3CLpro inhibitor -1.8, Mtb FBA inh conf active and GDH-TPI counter-2 161.7*.
`CCN(CC)c1ccc(N=Cc2c(O)n(Cc3ccco3)c(=O)[nH]c2=O)cc1` gave Mtb FBA inh -7.3, GDH-TPI counter-1 18.1, BH1578 lux ind -1.2, PrPC TRFRET -5.4 and 3CLpro inhibitor 4.2.
`Cc1ccc2nc(-c3ccccn3)c(N)n2c1` gave Mtb FBA inh 2.4 and PrPC TRFRET 3.8.
Screening CCn1c(-c2cccs2)nc2ccccc21 returned Mtb FBA inh 57.7*, GDH-TPI counter-1 2.2, BH1578 lux ind -1.0, PrPC TRFRET 1.5, 3CLpro inhibitor 2.2, Mtb FBA inh conf 122.5* and GDH-TPI counter-2 108.1*.
Screening Cc1cc(OCC(=O)Nc2cccnc2)c2c(C)cc(=O)oc2c1 returned Mtb FBA inh 77.5*, GDH-TPI counter-1 8.9, BH1578 lux ind -0.3, PrPC TRFRET 8.4, 3CLpro inhibitor -1.6, Mtb FBA inh conf -1.6 and GDH-TPI counter-2 -2.4.
Screening CCn1c(=N)c(S(=O)(=O)c2ccc(Cl)cc2)cc2c(=O)n3ccccc3nc21 returned 3CLpro inhibitor -0.7.
CN(C)CCNC(=O)c1c(NC(=O)c2ccccc2)sc2c1CCCC2 was read as Mtb FBA inh 40.4*, GDH-TPI counter-1 22.1, BH1578 lux ind -0.9, PrPC TRFRET 1.3, 3CLpro inhibitor -5.9, Mtb FBA inh conf 113.9* and GDH-TPI counter-2 108.8*.
